Screening results: PubChem BioAssay, National Center for Advancing Translational Sciences (NCATS)
Rows were chosen to be rich in hits. Some 2.4% of all compounds tested hit in one or more screens of this group.
Rango release inh – qHTS Assay for Inhibitors of RanGTP induced Rango (Ran-regulated importin-beta cargo) - Importin beta complex dissociation | Biochemical FRET Rango-importin beta, RanGTP-induced dissociation | Potency, µM (top dose mostly 46.1 µM), for the others: top-dose activity change, negative = inhibition | 340,000 compounds, 0.071% hits | AID 540253, 2011; note: % of control where 0% means no effect; nearly all actives have a fitted effect of over 45% in size
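Rango (0.1 uM)–importin beta (0.25 uM) complex; RanGTP-RCC1 trigger; 45 min RT; CFP/YFP FRET read.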
12-LOX inh – Primary qHTS assay for inhibitors of human arachidonate 12S-lipoxygenase (ALOX12): Round 2. purified 12hLO, xylenol orange hydroperoxide absorbance. Potency, µM (series often up to 108 µM), without a hit: at the top dose activity change, negative = inhibition, hits mostly inhibitors. 580,000 compounds, 1.1% hits; active = well fitted curve in the direction sought with a large enough effect; inconclusive = small, poorly fitted or top-dose-only effect, or another doubt; inactive = no such curve, though single readings can be large; an effect the other way counts as inactive or inconclusive; note: % is set by controls: 0 for no effect and ±100 for the full control effect
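Purified human 12hLO at 150 nM in 25 mM Hepes, 0.01% Triton X-100, pH 7.0, preincubated 15 min at room temperature with compound. Reaction started with 40 uM arachidonic acid, 30 min at room temperature. Hydroperoxide measured by Fe-xylenol orange, 573/405 nm absorbance ratio.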
Rango-impB inh – qHTS Assay for Inhibitors of Rango (Ran-regulated importin-beta cargo) - Importin beta complex formation. Importin subunit beta-1 (Homo sapiens), Q14974. Rango CFP/YFP FRET sensor + importin beta, 45 min. Potency, µM (highest dose often 92.2 µM), for the others: at the highest dose inhibition of complex formation. 340,000 compounds, 0.031% hits. AID 540263, 2011;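 note: 0% = DMSO wells and 100% = buffer wells lacking importin beta; nearly all actives have a fitted effect of over 15% in size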
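FRET biosensor Rango (snurportin 1 IBB between N-terminal EYFP and C-terminal Cerulean), 50 nM in PBS/1 mM DTT/0.02% Tween-20/0.1% BSA, preincubated 5 min RT with compound; 0.125 microM importin beta added, 45 min RT, CFP/YFP FRET ratio read.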
PTAP TSG101 blk – qHTS Assay for Iinhibitors of HIV-1 Budding by Blocking the Interaction of PTAP/TSG101; Potency, µM (doses to about 115 µM), for the others: at the top dose activity change, negative = inhibition, most hits filed as inhibitors; 340,000 tested, under 10 active; Fluorescence polarization, FITC-PTAP peptide / Tsg101 binding; Tumor susceptibility gene 101 protein (Homo sapiens), Q99816; AID 493005, 2010; active = well fitted inhibition curve with a large enough effect in the main read-out, with a control signal flat, not every such curve was filed as active; inconclusive = small, poorly fitted or top-dose-only effect, or effect the other way, or a change in a side signal; inactive = no such curve, though single readings can be large or run the other way; note: % of control where 0% means no effect
Target sequence (Q99816 whole entry, looked up): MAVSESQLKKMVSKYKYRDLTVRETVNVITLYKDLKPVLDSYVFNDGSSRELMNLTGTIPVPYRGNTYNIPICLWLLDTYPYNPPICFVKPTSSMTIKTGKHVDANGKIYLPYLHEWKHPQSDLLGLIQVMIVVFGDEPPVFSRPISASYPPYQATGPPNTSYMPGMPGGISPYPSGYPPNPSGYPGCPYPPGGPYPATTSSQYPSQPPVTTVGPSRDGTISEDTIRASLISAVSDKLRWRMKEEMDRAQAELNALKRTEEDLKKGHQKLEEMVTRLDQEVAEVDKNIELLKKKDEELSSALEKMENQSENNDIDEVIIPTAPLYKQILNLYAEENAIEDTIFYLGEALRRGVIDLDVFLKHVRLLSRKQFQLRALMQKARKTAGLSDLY
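Steps: Tsg101 binding domain dispensed (10 uM final), compounds pinned in DMSO, FITC-labeled PTAP-motif peptide added (50 nM final); after 20 min binding at room temperature, polarization measured.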
TDP1 inh – qHTS Assay for Inhibitors of Tyrosyl-DNA Phosphodiesterase (TDP1). Potency, µM (series often up to 130 µM), for the others: at the highest dose activity change, negative = inhibition, hits mostly inhibitors. recombinant TDP1, AlphaScreen DNA substrate cleavage. 350,000 compounds, 0.28% hits; active = well fitted curve in the direction sought with a large enough effect; inconclusive = small, poorly fitted or top-dose-only effect, or another doubt; inactive = no such curve, though single readings can be large; an effect the other way counts as inactive or inconclusive; note: % is set by controls: 0 for no effect and ±100 for the full control effect; nearly all actives have a fitted effect of over 40% in size
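Signal: AlphaScreen proximity between streptavidin donor and anti-FITC acceptor beads on intact substrate. Reaction: Tdp1 1 nM, substrate 15 nM final, 5 min RT after 15 min compound preincubation.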
ClpP mod – qHTS Assay for Activators of ClpP; Potency, µM (doses to about 57.5 µM), for inactives: at the highest dose activity change, negative = active; purified B. subtilis ClpP, FRET peptide cleavage, 20 min; 340,000 compounds, 1.9% hits; ATP-dependent Clp protease proteolytic subunit (Bacillus subtilis (strain 168)), P80244; active = well fitted falling curve with a large enough effect; inconclusive = small, poorly fitted or top-dose-only effect; inactive = no such curve, though single readings can be large or run the other way; note: the source files actives as falling curves though it sought activators and does not explain the sign; nearly all actives have a fitted effect of over 65% in size
Target sequence (P80244 whole entry, looked up): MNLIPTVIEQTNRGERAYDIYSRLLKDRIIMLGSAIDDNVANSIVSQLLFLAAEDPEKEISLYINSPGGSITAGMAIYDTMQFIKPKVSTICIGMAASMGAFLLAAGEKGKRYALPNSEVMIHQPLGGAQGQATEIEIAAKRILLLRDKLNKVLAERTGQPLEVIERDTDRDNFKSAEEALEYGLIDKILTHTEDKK
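ClpP 10 microg/mL final, pH 8 Tris/KCl buffer with BSA, glycerol, Tween-20; compound pinned in; FRET-FV substrate; RT 20 min; Ex320/Em430; ΔFRET vs ADEP 5.8 microM, DMSO, no enzyme.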
An asterisk follows results filed as active; ? = inconclusive; · = no result shown; ! = a repeat was not active; [ ] = remark or other dose. Unless noted, calls come from the whole dose curve. Potency is the fitted concentration of half-maximal effect.

SMILES | Rango release inh | 12-LOX inh | Rango-impB inh | PTAP TSG101 blk | TDP1 inh | ClpP mod
COc1ccc(CC(=O)Nc2cnc(-c3ccc(C)cc3)nc2)cc1 | · | 22% | · | · | · | ·
O=C(CN1CCCc2nc(C3CC3)ncc2C1=O)NCCCN1CCCC1=O | · | -10% | · | · | · | ·
CCOC(=O)c1c(NC(=O)c2ccoc2C)sc(C)c1C | ? | -1% | -5% | 0% | 4% | 8.9µM*
CC[C@@H](NC(=O)[C@@H](Cc1ccccc1)NC(=O)CC[C@H]1O[C@@H](n2ccc(=O)[nH]c2=O)[C@H](O)[C@@H]1O)c1ccccc1 | · | 32µM* | · | · | · | 2%
COc1ccccc1NC(=O)CC1Nc2ccccc2NC1=O (stereo unspecified) | 12µM* | -7% | ? | -8% | 8% | -9%
O=C(Nc1ccc(N2CCCC2)cc1)c1cccc(-c2cc3ccccc3oc2=O)c1 | -4% | 11µM* | -2% | 0% | -1% | 1%
O=S(=O)(Nc1nc2ccccc2nc1NCc1ccc(F)cc1)c1cccc2nsnc12 | · | -6% | · | · | · | ·
COc1ccc(C(c2nnnn2C2CCCC2)N2CCC(C)CC2)c(OC)c1 (stereo unspecified) | 8% | 0% | 0% | -2% | -1% | 18µM*
CCOC(=O)c1cc(-c2cccs2)nc2c1c(C)nn2-c1ccccn1 | 4% | -22% | -2% | 0% | -1% | ·
c1ccc(-c2cc(CC3(NCC4CCCCC4)COC3)no2)cc1 | · | 20%[176 µM] | · | · | · | ·
S=C(NCc1ccccc1)N/N=C/c1c2ccccc2c(Cl)c2ccccc12 | · | 18µM* | · | · | · | ·
O=C(NCC(O)CO)c1ccc2[nH]c3ccccc3c2c1 (stereo unspecified) | 5% | -7% | 0% | -3% | -6%[56.1 µM] | 28µM*
CCC1(O)CCC12CCN(C(=O)c1cccc(C)c1)CC2 (stereo unspecified) | · | 30% | · | · | · | ·
COc1ccccc1/C=C/C1=NC(=C\C=C/c2ccccc2)/C(=O)O1 | ? | 45µM* | ? | 6% | 3% | -4%
CCCCn1c(=O)[nH]c(=O)c2c1nc(CSc1nnnn1C1CC1)n2CC | · | -5% | · | · | · | ·
CCOc1cc(S(=O)(=O)NCc2ccccc2)c(OCC)cc1-n1cnnn1 | -6% | 5% | 1% | -11% | · | 32µM*
O=C(COc1ccc(Cl)cc1Cl)NNC(=S)NCc1ccco1 | -1% | 45µM* | -5% | -7% | 10% | -2%
Oc1ccccc1C=Nc1ccc(C23CC4CC(CC(c5ccccc5)(C4)C2)C3)cc1 | · | 6% | · | · | · | ·
CC(=O)OCC1OC(c2ccccc2)C(OC(C)=O)C(OC(C)=O)C1OC(C)=O (stereo unspecified) | 10% | -3% | -1% | -10% | 7% | 1%
CCOC(=O)NC(=O)/C(C#N)=N\Nc1cccc(Cl)c1 | -9% | 0.4µM* | 0% | 2% | 7% | ·
CCC(=O)c1ccc(CCCCCC(=O)O)s1 | -6% | 0% | -3% | -3% | 18µM* | 2%
O=C(NC(=S)Nn1cnnc1)c1ccccc1 | 5% | 35µM* | 0% | -2% | 0% | 1%
O=C(O)C1C2C=CC(C2)C1C(=O)NCc1cccs1 (stereo unspecified) | 1% | 10% | 3% | 1% | 45µM* | ·
CC(=O)N1Cc2ccccc2CC2(CCCN(CC3CCNC3)C2)C1 (stereo unspecified) | · | 8.9µM* | · | · | · | ·
COc1ccc(-c2cc(C(=O)N3C[C@@H](CN(C)C)[C@@H](CO)C3)[nH]n2)cc1 | · | -3% | · | · | · | ·
SMILES | Rango release inh | 12-LOX inh | Rango-impB inh | PTAP TSG101 blk | TDP1 inh | ClpP mod
O=C1c2ccccc2C(=O)C1c1ccnc2ccccc12 | ? | -4% | ? | -4% | -10% | 1%
NC(=O)CN1C(=O)NC(c2ccccc2)(c2ccccc2)C1=O | -1% | -12% | -1% | -2% | 45µM* | ·
O=C(Oc1ccc2c(-c3ccccc3)cc(=O)oc2c1)c1cccs1 | ? | -2% | ? | 4% | -1% | ·
c1ccc2nc3[nH]cnc3nc2c1 | -6% | 8% | 6% | -9% | 4% | 22µM*
C/C(=N\Nc1ccc(F)cc1F)c1ccc(N2CCOCC2)cc1 | -26% | ? | 4% | -1% | 8% | -3%
Nc1nccnc1C(=O)Nc1cccc(Cn2ccnc2)c1 | · | 4% | · | · | · | ·
O=C(CCn1cncn1)N1CCC(c2cc(-c3ccccc3Cl)n[nH]2)CC1 | · | 30% | · | · | · | ·
CSc1nnc(C)c(=O)n1COC(=O)COc1ccccc1C | 16% | -4% | 3% | -1% | 0% | 28µM*
CCSC1=N/C(=C\c2ccc(-c3ccccc3[N+](=O)[O-])o2)C(=O)S1 | -12% | ? | 3% | -6% | 9% | 1%
CC1=C(C(=O)Nc2ccccn2)C(c2ccc3c(c2)OCO3)n2ncnc2N1 (stereo unspecified) | · | -8% | · | · | · | ·
CC(C)(C)NC(=O)COC(=O)c1snc(C(=O)NC2CCCCC2)c1N | 1% | 1% | 0% | -7% | 7% | 28µM*
CC(C)CN1CCC(NC(=O)NCCc2cccc3cccnc23)CC1 | · | -4% | · | · | · | ·
O=C(O)c1cccc2cccc(-c3c4ccc(=O)c(O)c-4oc4c(O)c(O)ccc34)c12 | -27% | 6.3µM* | ? | -16% | · | -29%
COc1cccc(CNC(=O)c2cc3oc4ccccc4c3n2C)c1OC | 11% | 2% | 0% | -5% | 5% | 25µM*
OCC1(Cc2ccccc2)CCN(C2CCN(c3ccc(F)c(F)c3)CC2)CC1 | 3% | 50µM* | 0% | -6% | 6% | ·
CCc1ncc(C(=O)Nc2nn(CC(F)(F)F)c3cc(OC(C)C)ccc23)cn1 | · | 64% | · | · | · | ·
Cc1nn(-c2ccccc2)c2sc(C(=O)OCC(=O)Nc3ccc(OC(F)F)cc3)cc12 | · | 9% | · | · | · | ·
COc1ccc(OC)c(C2C(C(=O)Nc3nc4ccccc4s3)=C(C)NC3=C2C(=O)CCC3)c1 (stereo unspecified) | ? | ? | ? | -4% | 2% | 28µM*
